From PubChem BioAssay (NCATS)
Results filed as inconclusive are left out. Unmarked numbers belong to inactive results. Activity calls are given as the source filed them. Calls follow the shape of the dose curve; as a rule, active = well fitted inhibition curve with a large enough effect; inconclusive = small, poorly fitted or top-dose-only effect; inactive = flat fitted curve, though single readings scatter.

Key:
CRL-7250 = normal cell line; assay: Cytotoxic Profiling of Annotated Libraries Using Quantitative High-Throughput Screening (AID 1296008); conditions: Five cell lines viability, CellTiter-Glo ATP luminescence, 48-72 h; max response: stronger effect = lower value; also: potency is read from the fitted curve at half-maximal effect; as to max response: % is scaled to controls: 0 for no effect and ±100 for the full control effect
Outline: (§1)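 Cells exposed to compounds for 48 or 72 hr at 37 degrees Celsius. Viability read as ATP-coupled luminescence with CellTiter-Glo after 10 min at room temperature.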

HEK293 = assay: as above; conditions: Five cell lines viability, CellTiter-Glo ATP luminescence, 48-72 h; max response: stronger effect = lower value
Outline: as §1

HaCat [1] = assay: as above; conditions: Five cell lines viability, CellTiter-Glo ATP luminescence, 48-72 h; max response: stronger effect = lower value
Outline: as §1

KB-3-1 = assay: as above; conditions: Five cell lines viability, CellTiter-Glo ATP luminescence, 48-72 h; max response: stronger effect = lower value
Outline: as §1

NIH3T3 = assay: as above; conditions: Five cell lines viability, CellTiter-Glo ATP luminescence, 48-72 h; max response: stronger effect = lower value
Outline: as §1

HACAT [2] = assay: qHTS assay to identify novel small-molecules to repurpose for Merkel cell carcinoma treatment (AID 1296009); conditions: MCC and control cell lines, CellTiter-Glo viability, 72 h; at 44.8 µM (top of the series) unless noted
Outline: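 CellTiter-Glo luminescence after 72 hr compound exposure at 37 degree celsius gave cell viability. Libraries NPC and MIPE were run as 8- and 11-point dose responses; RLUs normalized to DMSO (negative) and no-cell (cytotoxicity) controls.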
Also: nearly all actives have a fitted effect of over 60% in size.

Structure (SMILES)	max response (CRL-7250)	max response (HEK293)	outcome (HaCat [1])	outcome (KB-3-1)	max response (NIH3T3)	outcome (HACAT [2])	outcome (CRL-7250)	max response (KB-3-1)	outcome (NIH3T3)	Potency (HEK293)
O=C(/C=C/c1ccc(O)cc1)OC[C@@]1(O)C=C[C@@H]2C(C(=O)O)=CO[C@@H](O[C@@H]3O[C@H](CO)[C@@H](O)[C@H](O)[C@H]3O)[C@@H]21	-3.16%	-5.68%	inactive	inactive	2.82%	inactive [at 17.4 µM]				
O=C(/C=C/c1ccccc1)OC[C@H]1O[C@@H](OC(=O)c2cc(O)c(O)c(O)c2)[C@H](O)[C@@H](O)[C@@H]1O		4.27%	inactive		3.75%	inactive [at 17.4 µM]	inactive	6.66%		
C=C1Cc2c(Cl)cc3[nH]c4c5c3c2[C@@]2(O)[C@@H]1C[C@@H]2C(C)(C)O[C@H]5C1CC[C@@]2(O)[C@@]35O[C@@H]3[C@H]3OC(C)(C)[C@H]3O[C@H]5CC[C@]2(C)[C@@]41C (stereo partly drawn)	-4.78%	0.456%	inactive			inactive [at 17.4 µM]		6.12%	inactive	
COc1cccc(OC)c1-c1cc(C(=O)N[C@@H](CC(C)C)C(=O)O)nn1-c1ccnc2cc(Cl)ccc12		-1.22%	inactive	inactive		inactive	inactive		inactive	
O=C(Nc1ccc(N2CCC(C(=O)N3CCOCC3)CC2)cc1)c1cnc(Oc2ccccc2)nc1	-3.51%	-17.8%	inactive		-17.6%	inactive		-6.22%		
CC1=CC2=C(C)C(=O)C(C)(O)C(O)C2CO1 (stereo not drawn)	-6.39%	-9.93%	inactive		1.32%	inactive		5.71%		
CCOC(=O)C1=C(N)Oc2ccc(Cl)cc2C1C(C#N)C(=O)OCC (stereo not drawn)	2.77%	1.25%	inactive	inactive	-2.7%	inactive				
COc1cc(O[C@@H]2O[C@H](CO[C@H]3OC[C@](O)(CO)[C@H]3O)[C@@H](O)[C@H](O)[C@H]2O)cc(OC)c1O	-3.27%	0.643%	inactive	inactive	-4.07%	inactive [at 17.4 µM]				
O=C(c1ccc(Cl)c([N+](=O)[O-])c1)N1CCN(c2ccccc2F)CC1	-5.45%	0.0452%	inactive	inactive		inactive			inactive	
COCCN1CCC(C(=O)NO)(S(=O)(=O)c2ccc(Oc3ccc(OC(F)(F)F)cc3)cc2)CC1	-0.582%	-3.44%	inactive	inactive		inactive			inactive	
CC(O)C1CCC2C3CCC4CC(OC5OC(C(=O)O)C(O)C(O)C5O)CCC4(C)C3CCC12C (stereo not drawn)	-11.7%	-10.1%	inactive		-3.21%	inactive		-9.6%		
C/C=C(/C)C(=O)O[C@@H]1C[C@@H](OC(=O)/C(C)=C\C)[C@@]2(C)C3C(=O)C=C(C)C2C3C1(C)C	-3.44%	-8.78%	inactive	inactive	4.88%	inactive [at 17.4 µM]				
CC1CC2(O)OC(=O)C3=C2C(CCC3)[C@@]12C[C@@H](c1ccoc1)OC2=O (stereo partly drawn)	0.272%	-0.207%	inactive	inactive	0.0082%	inactive				
C[C@H]1CCN2C[C@]34C[C@@]5(C(=O)Nc6c5ccc5c6OC=CC(C)(C)O5)C(C)(C)C3C[C@]12C(=O)N4C (stereo partly drawn)		-13.2%	inactive		3.63%	inactive [at 17.4 µM]	inactive	-2.39%		
O=C1OC(c2ccc(O)cc2)C(O)=C1Cc1ccccc1 (stereo not drawn)	3.91%	0.741%	inactive	inactive	4.9%	inactive				
Oc1ccccc1-c1cc(-c2ccccc2F)[nH]n1	3.55%	4.01%	inactive		3.17%	inactive		-0.368%		
COc1ccc(-n2c(SCC#N)nc3sc4c(c3c2=O)CCCC4)cc1	1.37%	3.85%	inactive		4.07%	inactive		9.32%		
Cc1c(-c2ccc3c(c2)OCO3)oc2ccc(C(O)C(C)O)cc12 (stereo not drawn)	-2.17%	-10.1%	inactive	inactive		inactive			inactive	
C[C@@H]1CC2OC(=O)C3=C2C(CCC3O)[C@@]12C[C@@H](c1ccoc1)OC2=O (stereo partly drawn)	-0.741%	2.79%	inactive	inactive		inactive			inactive	

Structure (SMILES)	max response (CRL-7250)	max response (HEK293)	outcome (HaCat [1])	outcome (KB-3-1)	max response (NIH3T3)	outcome (HACAT [2])	outcome (CRL-7250)	max response (KB-3-1)	outcome (NIH3T3)	Potency (HEK293)
C/C(=C\CCC(C)CCO)C(=O)OC[C@H]1O[C@@H](O[C@@H]2OC=C(C(=O)O)[C@H]3CC[C@](C)(O)[C@@H]23)C(O)[C@@H](O)C1O (stereo partly drawn)	3.02%	4.12%	inactive	inactive		inactive [at 17.4 µM]			inactive	
CC(=O)c1ccc(O[C@@H]2OC[C@@H](O)[C@H](O)[C@H]2O[C@]2(CO)O[C@H](CO)[C@@H](O)[C@@H]2O)c(O)c1		2.18%	inactive	inactive		inactive [at 17.4 µM]	inactive		inactive	
CC(=O)c1[nH]cc(CCC(=O)O)c1CC(=O)O		-1.24%	inactive	inactive	-3.85%	inactive	inactive			
CCOC(=O)COc1ccc2c(c1)C[C@@H](NC[C@H](O)c1cccc(Cl)c1)CC2		4.31%	inactive		1.73%	inactive	inactive	7.38%		
C/C1=C\CC(C)(C)/C=C/C/C(C(=O)O)=C/CC1	-3%	-13.3%	inactive			inactive		-12.2%	inactive	
CCOc1ccc(-c2nn3ncccc3c2-c2ccc(S(C)(=O)=O)cc2)cc1	-7.67%	-11.9%	inactive		3.39%	inactive		2.36%		
C=C(C)[C@@H]1CC[C@]2(C)CC[C@]3(C)C(CCC4[C@@]5(C)CC[C@H](O)C(C)(C)C5CC[C@]43C)C12 (stereo partly drawn)		1.06%	inactive	inactive	2.33%	inactive [at 17.4 µM]	inactive			
NC1Nc2ccccc2C1(N)CC1NC(=O)C(Cc2ccccc2)NC(=O)C(Cc2ccccc2)NC1=O (stereo not drawn)	-1.59%	-40.7%	inactive		1.33%	inactive [at 17.4 µM]		2.51%		
COCCCc1sc(-c2ccccc2)nc1C(=O)Nc1ccccc1-c1nc2cc(CN3CCCC3)cnc2s1		-7.81%	inactive	inactive		inactive [at 17.4 µM]	inactive		inactive	
C=CC(C)(CC/C=C(\C)C(=O)OC[C@H]1O[C@@H](OC(C)(C=C)CC/C=C(\C)C(=O)O[C@H]2[C@H](O)[C@@H](O)[C@H](OC(C)(C=C)CC/C=C(\C)C(=O)O)O[C@@H]2CO)[C@H](O)[C@@H](O)[C@@H]1O)O[C@@H]1O[C@H](CO)[C@@H](O)[C@H](O)[C@H]1O (stereo partly drawn)	-2.1%	-7.01%	inactive		-1.72%	inactive [at 9.27 µM]		3.96%		
O=C(OC1C=C(CO)C2C(OC3OC(CO)C(O)C(O)C3O)OC=CC12O)c1ccc(O)cc1 (stereo not drawn)	4.89%	-1.34%	inactive		-4.5%	inactive [at 17.4 µM]		1.12%		
COC(=O)C1=CO[C@@H](O[C@@H]2O[C@H](CO)[C@@H](O)[C@H](O)[C@H]2O)[C@@H]2[C@@H](C(=O)O)CC[C@H]12	-20%	-0.168%	inactive		0.607%	inactive [at 17.4 µM]		3.46%		
CCC(C)/C=C(C)/C=C/C1=CC2=C(Cl)C(=O)C(C)(O)C(=O)C2(O)C(OC)O1 (stereo not drawn)	-11.8%	-3.29%	inactive	inactive		inactive [at 17.4 µM]			inactive	
COc1ccc(C(=O)OC2C3C=COC(OC4OC(CO)C(O)C(O)C4O)C3C3(CO)OC23)cc1OC (stereo not drawn)	-2.32%	1.41%	inactive		-4.72%	inactive [at 17.4 µM]		3.28%		
O=C(NC/C=C/CN1CCN(c2cccc(Cl)c2Cl)CC1)c1ccc(-c2ccccn2)cc1	-4.15%		inactive		2.53%	inactive		-2.38%		13 µM (active)
Nc1ncnc2c1c(COc1cccc(Cl)c1)nn2C1CCOCC1	-3.67%	-4.69%	inactive	inactive		inactive			inactive	
CNc1nc(Nc2cn(C(C)(C)C#N)nc2C)ncc1C(F)(F)F	0.355%	-5.29%	inactive		-4.77%	inactive		6.02%		
Cc1ccc(-c2c(-c3nn(C)c4ncnc(N5CC[C@H](N6CCCCC6)C5)c34)cnn2C)cc1	-0.469%	-5.54%	inactive			inactive		-0.872%	inactive	
O=C(N[C@@H]1CC[C@@H](c2cccc(F)c2F)CN(CC(F)(F)F)C1=O)N1CCC(n2c(=O)[nH]c3ncccc32)CC1	-4.99%		inactive	inactive	-12.6%	inactive				16.4 µM (active)
